# Experimental data published in the antibiotic and cytotoxicity screens of Wong et al. (2023).
# The campaign covered roughly 39,000 compounds. About 3,300 (8.5%) were called active. The sample as a whole holds a higher share of actives than the screen did.
# Test system: HepG2
# Test: cytotoxicity call (relative viability < 0.9)
# Details: 10 µM
row,SMILES,cytotoxicity call
1,C[C@H]1CN([C@@H](C)CO)C(=O)c2cccc(NC(=O)NC3CCCCC3)c2O[C@H]1CN(C)C(=O)Nc1ccc(C(F)(F)F)cc1,active
2,C[C@@H]1CN([C@@H](C)CO)C(=O)c2cc(/C=C/c3ccccc3)cnc2O[C@@H]1CN(C)C(=O)CN1CCOCC1,inactive
3,NC1(C(=O)Nc2ccc3nc(-c4ccc(F)cc4)oc3c2)CC1,inactive
4,Nc1ccn([C@@H]2O[C@H](CO)[C@@H](O)[C@@H]2O)c(=O)n1,inactive
5,N#C/C(=C\c1cccs1)c1csc2ccc(Cl)cc12,inactive
6,C[C@@H]1CN([C@@H](C)CO)C(=O)c2cc(NS(=O)(=O)c3ccc(F)cc3)ccc2O[C@@H]1CN(C)Cc1ccc(-c2ccccc2)cc1,active
7,NC(=O)Cn1c(=O)c2ccccc2n(CC(N)=O)c1=O,inactive
8,C[C@@H]1CN([C@H](C)CO)C(=O)c2cccc(NC(=O)Nc3cccc4ccccc34)c2O[C@H]1CN(C)C(=O)Nc1ccc(C(F)(F)F)cc1,inactive
9,O=C(O)c1cc(O)ccc1O [listing 1 of 2 here],inactive
10,C[C@H]1CN([C@@H](C)CO)C(=O)Cc2cc(NS(=O)(=O)c3ccc(F)cc3)ccc2O[C@H]1CN(C)Cc1ccc(Cl)c(Cl)c1,active
11,COc1ccc([Si](C)(C)[C@@H]2[C@@H](CCO)O[C@]3(C(=O)N(Cc4ccccc4)c4ccc(N(C=O)c5ccccc5)cc43)[C@H]2C)cc1,active
12,O=C(CCc1cn(-c2ccc(C[C@H]3C(=O)O[C@@H](Cc4ccccc4)[C@H]4[C@@H]5C=CCCC=C5CN43)cc2)nn1)NO,inactive
13,OCc1ccc(-c2cccs2)cc1,inactive
14,C[C@@H]1CCCCO[C@@H](CN(C)CC2CCCCC2)[C@H](C)CN([C@@H](C)CO)C(=O)c2cc(NS(=O)(=O)c3ccc(F)cc3)ccc2O1,active
15,CN(C)C(=O)C[C@H]1CC[C@H](NC(=O)C2CCOCC2)[C@H](CO)O1,inactive
16,CN(C)c1ccsc1C(=O)NN,inactive
17,C[C@H](CO)N1C[C@H](C)[C@@H](CN(C)Cc2ccc3c(c2)OCO3)Oc2ccc(NC(=O)Nc3cccc4ccccc34)cc2CC1=O,inactive
18,C#CCN(C)CCCOc1ccc(Cl)cc1Cl.Cl,inactive
19,C[C@@H]1CN([C@H](C)CO)S(=O)(=O)c2ccc(C#Cc3ccncc3)cc2O[C@@H]1CN(C)S(=O)(=O)c1ccccc1,active
20,O=C1CCNCCN1,inactive
21,CC(C)C[C@H](NC(=O)CNC(=O)c1cc(Cl)ccc1Cl)B1OC(=O)C[C@](CC(=O)O)(C(=O)O)O1,active
22,Cc1noc(C)c1NC(=O)Nc1ccc2c(c1)C(=O)N([C@H](C)CO)C[C@H](C)[C@@H](CN(C)C(=O)Nc1ccc(C(F)(F)F)cc1)O2,inactive

row,SMILES,cytotoxicity call
1,O=c1[nH][n+](-c2ccccc2)no1,inactive
2,O=C(O)c1cc2cc(F)ccc2s1,inactive
3,C[C@@H]1CN([C@@H](C)CO)C(=O)Cc2cc(NS(=O)(=O)c3ccc(Cl)cc3)ccc2O[C@H]1CN(C)Cc1ccc(Cl)c(Cl)c1,inactive
4,O=C(C[C@@H]1CC[C@@H]2[C@H](COC[C@@H](O)CN2C(=O)C2CC2)O1)NCc1ccncc1,inactive
5,C=CC[C@@H](CC(=O)N[C@@H](CO)Cc1ccccc1)C(=O)NC[C@@H](OC(=O)[C@@H](CC=C)Cc1ccc(F)cc1)c1ccccc1,inactive
6,O=C(C[C@H]1C[C@H]2c3cc(NC(=O)C4CCOCC4)ccc3O[C@H]2[C@@H](CO)O1)NCc1ccc2c(c1)OCO2,inactive
7,C[C@@H]1CCCCO[C@H](CN(C)C(=O)Nc2ccc(F)cc2)[C@H](C)CN([C@H](C)CO)C(=O)c2cc(NS(=O)(=O)c3cccs3)ccc2O1,inactive
8,C[C@@H]1CN([C@H](C)CO)C(=O)c2cc(NC(=O)Nc3ccc(C(F)(F)F)cc3)ccc2O[C@@H](C)CCCCO[C@H]1CN(C)C(=O)c1ccccc1,inactive
9,COc1ccc(S(=O)(=O)Nc2ccc3c(c2)C(=O)N([C@H](C)CO)C[C@@H](C)[C@H](CN(C)C(=O)NC2CCCCC2)OCCCC[C@H](C)O3)cc1,inactive
10,C[C@@H]1CN([C@@H](C)CO)C(=O)c2c(c3ccccc3n2C)-c2ccccc2CO[C@H]1CN(C)C(=O)NC1CCCCC1,inactive
11,C[C@@H]1CN([C@H](C)CO)C(=O)c2cc(NC(=O)c3ccccc3)ccc2O[C@@H](C)CCCCO[C@@H]1CN(C)Cc1ccncc1,inactive
12,O=C(O)c1cc(O)ccc1O [listing 2 of 2 here],inactive
13,COc1ccc2c3c(n(c2c1)C)[C@@H](CO)N(C[C@]13CCN(CC1)C(=O)c1cnccn1)C(=O)c1cnccn1,inactive
14,C[C@@H]1CCCCO[C@@H](CN(C)S(=O)(=O)c2ccccc2)[C@H](C)CN([C@H](C)CO)C(=O)c2cc(NC(=O)Nc3cccc4ccccc34)ccc2O1,inactive
15,O=C(C1=C[C@@H](c2ccc(Br)cc2)C[C@@H](OCc2ccc(CO)cc2)O1)N1CCN(Cc2ccccc2)CC1,inactive
16,COc1ccc(S(=O)(=O)N(C)C)cc1,inactive
17,C=CCOC(=O)[C@H]1[C@@H]2C(=O)O[C@@H](c3ccccc3)[C@@H](c3ccccc3)N2[C@@H](c2ccc(OCCOC(=O)[C@H]3C[C@H]4C(=O)N[C@@H](Cc5ccccc5)C(=O)N4[C@H]3c3ccc(O)cc3)cc2)[C@]12C(=O)Nc1ccc(I)cc12,inactive
18,C[C@H](CO)N1C[C@H](C)[C@@H](CN(C)Cc2ccc(Cl)c(Cl)c2)OCCCC[C@H](C)Oc2ccc(NC(=O)Nc3ccc4c(c3)OCO4)cc2C1=O,inactive
19,C[C@@H]1CN([C@H](C)CO)C(=O)c2cc(NC(=O)Nc3ccc(F)cc3)ccc2O[C@@H](C)CCCCO[C@H]1CN(C)S(=O)(=O)c1ccccc1,inactive
20,CN(C)C(=O)c1cccc(-c2cccc(-c3nc(C(=O)N4CCCCC4)cc4c3[C@H](CCO)N([S@@](=O)C(C)(C)C)C4)c2)c1,inactive
21,C[C@@H]1CCCCO[C@H](CN(C)CC2CCCCC2)[C@H](C)CN([C@@H](C)CO)C(=O)c2cc(NC(=O)Cc3ccccc3)ccc2O1,inactive
